Bioassay records deposited in PubChem by The Scripps Research Institute Molecular Screening Center.
A selection: hits, their analogues and other compounds. The true share with any hit is near 3.4%.
GPR151 ag: human GPR151 activation | Q8TDV0 | PathHunter beta-arrestin GPR151 cells, luminescence | activation, % at 11.2 µM | actives 1% (n = 650,000) | AID 1508602; in the data active means activation above about 4.9%
TEAD-YAP block: TEAD-YAP interaction inhibition | actives 1.4% (n = 640,000) | inhibition, % at 9.12 µM | HEK-TIYL cells, TEAD-Gal4/YAP UAS-luciferase luminescence; in the data active means inhibition above about 32%
FBW7 act: activators of human E3 ligase FBW7. AID 1259310. AlphaScreen FBW7–phospho-cyclin E peptide binding, activator screen. actives 0.13% (n = 650,000). Q969H0. normalized activity (activation), % at 26.1 µM; in the data active means normalized activity above about 1.9%;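 further: purified mutant Fbw7 with reduced substrate affinity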
MITF primary: inhibitors of human MITF. inhibition, % at 2.6 µM. AID 1259374. O75030. actives 0.91% (n = 650,000). AlphaScreen MITF homodimerization, bead proximity signal; in the data active means inhibition above about 50%
GPR151 conf act: human GPR151 activation, confirmation screen. AID 1508609. shares compounds with GPR151 ag. GPR151 PathHunter beta-arrestin cells, luminescence, 90 min; % of EA-reagent control over plate median. activation, % at 11.2 µM. 6,700 tested, under 10 active;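 active means mean percent activation across replicates above the confirmation screen cutoff of 4.91%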
GPR119 ag: GPR119 activation, counter-screen for GPR151 activators. AID 1508611. shares compounds with GPR151 ag. actives 0.3% (n = 6,700). activation, % at 11.2 µM. GPR119 PathHunter beta-arrestin cells, luminescence, 90 min; 0 = compound-well median, 100 = enzyme-acceptor control;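 active means mean percent activation in the counterscreen above 29.09%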;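 further: counterscreen on off-target GPR119 to flag nonselective hits from the GPR151 activator screen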
Target sequence (Q8TDV5 whole entry, looked up): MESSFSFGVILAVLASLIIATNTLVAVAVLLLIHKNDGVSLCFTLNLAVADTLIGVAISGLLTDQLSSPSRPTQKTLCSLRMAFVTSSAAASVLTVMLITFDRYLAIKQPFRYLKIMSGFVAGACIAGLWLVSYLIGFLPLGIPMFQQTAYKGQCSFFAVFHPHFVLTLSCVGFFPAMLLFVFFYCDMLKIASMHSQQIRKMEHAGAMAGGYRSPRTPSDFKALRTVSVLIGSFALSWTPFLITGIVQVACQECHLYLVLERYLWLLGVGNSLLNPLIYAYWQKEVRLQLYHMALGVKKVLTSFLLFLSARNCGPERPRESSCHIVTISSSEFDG
Large screens that a line does not name were inactive (follow-up assays come after a bar, where shown).

CC(=O)NCc1nnc2n1CCN(Cc1ccc(-c3ccccc3C)cc1)CC2	none
CCOc1ccc(N2C(=O)NC(=O)/C(=C\c3ccc(OC)c(OC)c3)C2=O)cc1	none
CCCNc1nc(Nc2ccccn2)nc2c1ncn2-c1ccccc1	none
CCOc1ccc2nc(Nc3nccc(C)n3)nc(C)c2c1	GPR151 ag 9.0 | GPR151 conf act inactive | GPR119 ag inactive
c1ccc2c(c1)sc1nnc(SCc3cn4ccccc4n3)n12	none
O=C1N(Cc2ccc(F)cc2F)CCN1c1ccc2c(c1)OCO2	GPR151 ag 9.8 | GPR151 conf act inactive | GPR119 ag inactive
COc1ccc(OC)c(NC(=O)CC2C(=O)NCCN2C(=O)C(F)(F)F)c1 (stereo unspecified)	GPR151 ag 7.0 | GPR151 conf act inactive | GPR119 ag inactive
CCOc1c(Cl)cc(CNCC(C)C)cc1OC	GPR151 ag 6.2 | GPR151 conf act inactive | GPR119 ag inactive
COC(=O)c1ccc(-c2csc(NC(=O)c3ccccc3NS(=O)(=O)c3ccc(C)cc3)n2)cc1	none
CCN(CC)C(=O)C1CCCN(c2ccc([N+](=O)[O-])cc2S(=O)(=O)N2CCCC2)C1 (stereo unspecified)	GPR151 ag 7.0 | GPR151 conf act inactive | GPR119 ag inactive
Cc1cnc(Nc2ccncn2)nc1NCCc1ccc(O)cc1	none
COc1cc([N+](=O)[O-])ccc1NC(=O)CN1CCC(c2nc3ccccc3[nH]2)CC1	none
CCOC(=O)Cn1nnnc1CN(Cc1ccccc1)Cc1cc2cc(C)ccc2[nH]c1=O	GPR151 ag 6.4 | GPR151 conf act inactive | GPR119 ag inactive
COc1ccc(CCN(C)C2CCCN(Cc3ccncc3)C2)cc1OC (stereo unspecified)	GPR151 ag 9.1 | GPR151 conf act inactive | GPR119 ag inactive
COc1cc(Cl)cc(/C=C2\C(=O)NN(c3ccccc3)C2=O)c1O	GPR151 ag 5.7 | GPR151 conf act inactive | GPR119 ag inactive
COc1cc(-c2nc3sc4c(c3c(=O)[nH]2)CCCC4)cc(Cl)c1OCCOc1cc(C)ccc1C(C)C	none
O=C(COc1ccc(S(=O)(=O)N2CCc3ccccc32)cc1Cl)NCc1ccco1	none
c1ccc(OCCNc2ncnc3nc(Nc4cnccn4)[nH]c23)cc1	GPR151 ag 5.7 | GPR151 conf act inactive | GPR119 ag inactive
C=CCn1cnc2c(nnn2-c2ccc(OC)c(OC)c2)c1=O	GPR151 ag 7.9 | GPR151 conf act inactive | GPR119 ag inactive
COc1cccc(/C=N\N=c2\sc3ccccc3n2C)c1OC	none
Cc1cc(C)cc(NC(=O)NC2CCNCC2)c1	GPR151 ag 8.2 | GPR151 conf act inactive | GPR119 ag inactive
COC(=O)c1cc(NC(=O)c2oc3c(c2C)-c2[nH]ncc2CC3)cc(C(=O)OC)c1	none
c1coc(CNc2nc3ccccc3n2CCN2CCOCC2)c1	GPR151 ag 9.8 | GPR151 conf act inactive | GPR119 ag inactive
COc1ccc(NS(=O)(=O)c2ccc(Br)c(C(=O)Nc3ccccc3)c2)cc1	GPR151 ag 6.2 | GPR151 conf act inactive | GPR119 ag inactive
COc1ccc2sc(N3CCC(C(=O)O)CC3)nc2c1	none
COc1cc(OC)cc(C(=O)N2CCc3ccccc3C2CNC(=O)Nc2ccc(Cl)c(Cl)c2)c1 (stereo unspecified)	GPR151 ag 5.3 | GPR151 conf act inactive | GPR119 ag inactive
Cc1ccc(-c2ccc3c(c2)CC(CNC(=O)CCc2ccco2)O3)nc1 (stereo unspecified)	GPR151 ag 6.4 | GPR151 conf act inactive | GPR119 ag inactive
C/C(CCc1ccccc1)=N/Nc1ccc([N+](=O)[O-])cc1	GPR151 ag 8.0 | GPR151 conf act inactive | GPR119 ag inactive
N#CC1(C#N)CC(C=O)=C(N)C1(C#N)CC(=O)C12CC3CC(CC(C3)C1)C2 (stereo unspecified)	GPR151 ag 14 | GPR151 conf act inactive | GPR119 ag inactive
O=C(Cc1ccc(F)cc1)Nc1c2c(nn1-c1ccc(F)cc1)CS(=O)(=O)C2	GPR151 ag 5.3 | GPR151 conf act inactive | GPR119 ag inactive
Cc1ccc2c(c1)cc(CN(CCc1ccccc1)C(=O)N1CCOCC1)c1nnnn12	GPR151 ag 5.2 | GPR151 conf act inactive | GPR119 ag inactive
CC(C)(C)c1ccc(CSc2nc3ccsc3c(=O)n2Cc2ccccc2)cc1	none
CCOC(=O)c1ccc(NC(=O)CSc2nc3ccsc3c(=O)n2-c2ccc(Br)cc2)cc1	none
Cc1ccccc1NC(=O)COc1ccccc1C=O	none
COc1cc(Nc2nc(Nc3cc(OC)c(OC)c(OC)c3)c3ncn(Cc4ccc(C(F)(F)F)cc4)c3n2)cc(OC)c1OC	none
CCc1cccc2c(/C=C3\NC(=S)N(CC)C3=O)cn(CC(N)=O)c12	none
COc1cc(Nc2nc(Nc3ccccc3)nc3c2ncn3Cc2ccc(C(F)(F)F)cc2)cc(OC)c1OC	none
O=C(NC(=S)NCc1ccco1)c1cc([N+](=O)[O-])ccc1N1CCOCC1	GPR151 ag 7.4 | GPR151 conf act inactive | GPR119 ag inactive
CCn1c(SCC(=O)Nc2ccc(C(C)=O)cc2)nnc1-c1ccco1	none
Cc1ccccc1NC(=O)CC1Nc2ccccc2NC1=O (stereo unspecified)	none
Cn1c(SCC(N)=O)nnc1-c1ccc2c(c1)OCO2	GPR151 ag 9.6 | GPR151 conf act inactive | GPR119 ag inactive
CCOC(=O)N1CCN(CC(O)COc2ccc([N+](=O)[O-])cc2)CC1 (stereo unspecified)	GPR151 ag 5.4 | GPR151 conf act inactive | GPR119 ag inactive
Cc1ccc(/C=C2/CN(C)C/C(=C/c3ccc(C)o3)C2=O)o1	none
COc1ccc2c(=O)cc(C(Cl)(Cl)Cl)oc2c1	none
CN(Cc1nc(-c2cccnc2)no1)S(=O)(=O)c1ccc2ccccc2c1	GPR151 ag 5.1 | GPR151 conf act inactive | GPR119 ag inactive
Cc1ccc(CN2CCNC(=O)C2CC(=O)N2CCN(Cc3csc(C)n3)CC2)o1 (stereo unspecified)	GPR151 ag 5.1 | GPR151 conf act inactive | GPR119 ag inactive
CCOc1ccc(CN2CCN(Cc3cccc(Oc4ccccc4)c3)CC2)cc1	none
CCOC(=O)Cc1c(C)c2ccc(N(CC)CC)cc2oc1=O	GPR151 ag 7.2 | GPR151 conf act inactive | GPR119 ag inactive
C=CCNC(=S)NNC(=O)COc1ccc2cc(Br)ccc2c1	GPR151 ag 9.7 | GPR151 conf act inactive | GPR119 ag inactive
c1ccc(N2CCN(Cc3ccccn3)CC2)cc1	none
CCN(CC)c1ccc(C(=O)Nc2sc3c(c2C#N)CCCC3)cc1	none
O=C(C1CCC(CNc2c(N3CCCC3)c(=O)c2=O)CC1)N1CCc2ccccc21 (stereo unspecified)	GPR151 ag 5.3 | GPR151 conf act inactive | GPR119 ag inactive
